D1 antag = human D1 dopamine receptor antagonism; P21728; AID 504652; 3.2% of 360,000 active; activity change, negative = inhibition, % at 10 µM; HEK293 TREx D1 cells, calcium flux, dopamine EC80; stronger effect = lower value; in the data active means activity change below about -30%; further: on the % scale 0 is the no-effect control and ±100 the full control effect
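Cells carrying a force-coupled, tetracycline-inducible human D1 receptor report calcium flux. Each well gets a 10 s baseline, compound with 180 s monitoring, then an EC80 dopamine stimulus with a second 180 s kinetic read.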
D1 agonist = human D1 receptor agonism | P21728 | HEK293 T-REx D1 cells, calcium flux, agonist mode | activation, % at 2 µM | 1% of 360,000 active | AID 504660; further: 0% is about no effect
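Agonism was scored from calcium flux recorded over 180 s (1 read/s) after pintool compound addition, following a 10-cycle baseline. Cells were inducible force-coupled HEK293 TREx D1, plated overnight at 30 C and loaded with no-wash calcium dye.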
TRHR ag = TRH receptor (human) agonism; AID 493084; P34981; TRHR cells, calcium flux fluo-8, FDSS agonist mode; 0.18% of 360,000 active; activation, % at 2 µM; further: 0% is about no effect
Target sequence (P34981 whole entry, looked up): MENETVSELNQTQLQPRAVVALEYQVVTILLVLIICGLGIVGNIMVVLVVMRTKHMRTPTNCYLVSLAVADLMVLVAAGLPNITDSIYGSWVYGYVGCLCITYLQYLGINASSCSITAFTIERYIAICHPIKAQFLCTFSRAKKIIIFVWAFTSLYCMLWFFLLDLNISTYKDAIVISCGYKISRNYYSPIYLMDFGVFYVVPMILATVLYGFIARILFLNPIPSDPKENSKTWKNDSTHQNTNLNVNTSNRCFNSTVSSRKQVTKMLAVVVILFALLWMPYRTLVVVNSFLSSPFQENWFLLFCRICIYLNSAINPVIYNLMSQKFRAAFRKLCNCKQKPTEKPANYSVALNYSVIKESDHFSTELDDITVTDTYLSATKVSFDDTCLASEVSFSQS
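Fluo-8-loaded TRHR cells; 10 s baseline, compound added, kinetic Ca2+ fluorescence read 1/s, agonist mode.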
D1 potentiator = human D1 dopamine receptor positive modulation; HEK293 TREx D1 cells, calcium flux, dopamine EC20 potentiation; potentiation, % at 10 µM; 0.036% of 360,000 active; in the data active means potentiation above about 30%; further: 0% is about no effect
TRHR PAM = TRH receptor (human) allosteric enhancement | 0.66% of 360,000 active | TRHR cells, fluo-8 calcium fluorescence, EC20 TRH enhancement | AID 493056 | enhancement, % at 2 µM | P34981; in the data active means enhancement above about 30%; further: 0% is about no effect
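Enhancer read-out: after compound pinning and an initial kinetic agonist-mode read, an EC20 of TRH (10 nM final) was injected and fluo-8 calcium signal (Ex 480/Em 530) followed at 1 s/cycle for 100 cycles in TRHR-expressing cells.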
Numbers without * were called inactive; · = no result given. Hits are enriched below; roughly 4.7% of the tested compounds scored in any of these assays. Unless noted, no stated cut-off is given here; in the data, active means activation above about 30%; inactive means the rest.

SMILES	D1 antag	D1 agonist	TRHR ag	D1 potentiator	TRHR PAM
CC1(C)CC(=O)c2cc(OCC(=O)NCCCN3CCN(c4ccccc4F)CC3)ccc2O1	-81.1*	-1.6	-0.7	-12.7	4.1
COc1ccc(F)cc1S(=O)(=O)Nc1cc2c3c(c1)CC(=O)N3CCC2	-17.1	2.5	0.1	-6.0	6.9
Cc1ccc(NC(=O)COC(=O)Cc2c[nH]c3ccccc23)cc1C	-75.5*	1.1	-0.2	-4.2	7.5
Cc1ccc(C(C(=O)NC2CCCC2)N(Cc2ccco2)C(=O)CCC(=O)Nc2cc(C)on2)cc1 (stereo not given)	-31.5*	2.1	0.1	-5.0	-0.7
Oc1c(C(c2ccc(Cl)cc2Cl)N2CCN(Cc3ccccc3)CC2)sc2nc(-c3ccco3)nn12 (stereo not given)	·	-3.8	0.1	-1.1	13.7
Cc1ccc(NC(=O)C2(c3ccc([N+](=O)[O-])cc3)CCCC2)cc1	3.2	22.7	4.7	4.6	33.3*
O=C(Nc1cccc(C(F)(F)F)c1)Oc1ccc(Cl)c2cccnc12	-20.7	33.7*	2.4	-4.6	-10.5
O=C(Cc1ccccc1)NCCc1cccc(Cl)c1	-55.2*	27.3	-1.0	-8.1	6.0
CC(=O)Nc1ccc(C(=O)OCC(=O)c2ccc(S(=O)(=O)N3CCCCC3)cc2)cc1	0.8	4.7	-0.5	1.0	0.7
Cc1cc(N/N=C/c2ccccc2Cl)nc(NCc2ccccc2)n1	7.6	5.5	-1.4	0.6	0.5
CCc1ccc(NC(=O)CC2C(=O)N(c3ccc(Cl)cc3)C(=O)N2Cc2cccs2)cc1 (stereo not given)	-13.3	7.9	0.7	-2.6	2.4
CCOc1ccc(OCCC(=O)OCC(=O)Nc2ccc3c(c2)OCO3)cc1	-52.8*	7.3	-0.2	-6.2	-6.6
COc1cc(C2NC(=O)N(C)C3=C2C(=O)N(c2ccccc2)C3)ccc1O (stereo not given)	-19.8	-0.5	-1.0	-2.5	-0.9
O=S1(=O)[C@H]2C[C@@H]3CC[C@]2(CN1Cc1cccc(F)c1)O3	-46.5*	0.8	-0.3	-8.7	-3.7
COc1ccc(Cn2nnc(C(=O)Nc3cc(OC)ccc3OC)c2N)cc1	23.0	0.0	1.8	-2.2	6.5
CCOc1ccc2nc(SCC(=O)c3ccccc3)sc2c1	-42.5*	22.5	4.0	2.2	-13.0
CN(C)S(=O)(=O)c1ccc(N2CCCC2)c(C(=O)N2CCC(C(N)=O)CC2)c1	0.7	2.9	-0.2	2.0	1.3
CCOc1ccccc1-c1nc(CN2CCCN(C(=O)c3ccco3)CC2)c(C)o1	-67.5*	-2.2	-0.8	-4.3	1.4
CCOc1ccc(Nc2nc(Nc3ccc(OCC)cc3)nc(N3CCOCC3)n2)cc1	-5.6	0.6	-0.5	-1.9	34.5*
CCOC(=O)c1sc(NC(=O)Nc2ccccc2)cc1C	-41.7*	20.8	-0.4	-5.2	10.7
CN1CCC(Oc2ccc(Sc3ccccc3)cc2)CC1	-27.6	77.7*	1.7	-8.8	0.8
COc1ccc(CCNC(=O)CCCn2c(=O)c3ccccc3n(Cc3cccc(Cl)c3)c2=O)cc1OC	-16.3	2.2	-1.5	5.8	-9.6
O=C(NCc1ccc(F)cc1)c1c(O)nc2ccccn2c1=O	1.7	-0.8	-0.3	-6.1	-0.8
Cc1ccc(S(=O)(=O)NCC(c2ccc(N(C)C)cc2)N2CCc3ccccc32)cc1C (stereo not given)	-4.6	-2.0	-1.1	-0.1	-0.3
COc1ccc(C(=O)NCC2(N3CCN(C)CC3)CCCCC2)cc1	10.5	1.3	0.6	-0.3	8.7
CN(C)CCCN(C(=O)c1ccc2c(c1)OCCO2)c1nc2ccc(Cl)cc2s1	-22.9	33.4*	3.2	-2.8	20.8
O=C(CN1C(=O)C2CC=CCC2C1=O)Nc1nc(-c2ccc(F)cc2)cs1 (stereo not given)	-46.2*	4.5	0.5	-0.1	5.4
CCOC(=O)Cn1c(C2CC(=O)N(c3ccc(C)cc3)C2)nc2ccccc21 (stereo not given)	-45.7*	8.8	-0.2	-3.6	0.6
Cc1ccc(Cl)cc1N1CCN(C(=O)CCCCCn2c(=O)[nH]c3ccccc3c2=O)CC1	3.7	3.1	0.3	2.9	8.2
O=c1c2ccccc2sn1-c1cc(S(=O)(=O)N2CCOCC2)ccc1N1CCCC1	4.1	89.5*	-1.4	-0.2	2.5
